LDHA inh: blocks human lactate dehydrogenase A; hit rate 0.15% among 480,000; P00338; purified LDHA, NADH/diaphorase-resazurin fluorescence; active compounds read low; activity change, % (values are at about 110 or 230 µM); in the data active = activity change below about -30%; inconclusive = mostly about -25% to -30%;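 note: plate controls were DMSO wells for no effect and wells without enzyme for full effect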
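Remaining NADH was detected by diaphorase (0.133 mg/mL) converting 37 µM resazurin to fluorescent resorufin, read at 0 and 20 minutes. The preceding 5-minute room-temperature reaction used 2 nM LDHA, 0.2 mM sodium pyruvate and 0.06 mM NADH at pH 7.4.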
EPAC2 agonist: EPAC2 (human) agonism; AID 720711; EPAC2 activation, biochemical qHTS; response scale: 100% = 6.5 mM cAMP response; Potency, µM (highest dose often 154 µM), inactives show top-dose activation, hits mostly activators; hit rate 0.079% among 360,000; note: potency is the fitted concentration of half-maximal effect; nearly all actives have a fitted effect of over 50% in size
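Compounds were titrated in qHTS against a Rap1B-BODIPY-GDP (250 nM) complex with EPAC2 (100 nM) and GDP (50 uM). BODIPY-GDP release tracked at 480/540 nm over 30 min at room temperature, normalized to 6.5 mM cAMP.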
EPAC1 agonist: agonists of human EPAC1; hit rate 0.073% among 360,000; O95398; EPAC1 agonist qHTS, biochemical assay; response scale: 100% = response to 6.5 mM cAMP; Potency, µM (top dose mostly 154 µM), for inactives: at the top dose activation, actives largely listed as activators; AID 720707; note: potency is the fitted concentration of half-maximal effect; nearly all actives have a fitted effect of over 60% in size
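Normalized to 6.5 mM cAMP, activity reflects EPAC1-catalysed release of BODIPY-GDP from Rap1B, followed kinetically over 30 min at 480 nm excitation, 540 nm emission. Reaction contained 100 nM EPAC1, 250 nM Rap1B-BODIPY-GDP, 50 uM GDP.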
EPAC1 antag: EPAC1 (human) antagonism; O95398; EPAC1 GEF assay, Rap1b-BODIPY-GDP exchange fluorescence; Potency, µM (series often up to 115 µM), without a hit: top-dose activity change, negative = inhibition, actives largely listed as inhibitors; hit rate 0.14% among 360,000;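 note: potency is the fitted concentration of half-maximal effect; plate controls were vehicle for no effect and positive control for full effect; nearly all actives have a fitted effect of over 50% in size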
USP1-UAF1 inh: USP1/UAF1 (human) deubiquitinase inhibition; recombinant USP1/UAF1, Ub-Rhodamine cleavage fluorescence; Potency, µM (top dose mostly 57.1 µM), without a hit: at the highest dose activity change, negative = inhibition, actives largely listed as inhibitors; hit rate 0.23% among 390,000; AID 743255; note: potency is the fitted concentration of half-maximal effect; % is set by controls: 0 for no effect and ±100 for the full control effect; nearly all actives have a fitted effect of over 60% in size
Target sequence (O94782 whole entry, looked up): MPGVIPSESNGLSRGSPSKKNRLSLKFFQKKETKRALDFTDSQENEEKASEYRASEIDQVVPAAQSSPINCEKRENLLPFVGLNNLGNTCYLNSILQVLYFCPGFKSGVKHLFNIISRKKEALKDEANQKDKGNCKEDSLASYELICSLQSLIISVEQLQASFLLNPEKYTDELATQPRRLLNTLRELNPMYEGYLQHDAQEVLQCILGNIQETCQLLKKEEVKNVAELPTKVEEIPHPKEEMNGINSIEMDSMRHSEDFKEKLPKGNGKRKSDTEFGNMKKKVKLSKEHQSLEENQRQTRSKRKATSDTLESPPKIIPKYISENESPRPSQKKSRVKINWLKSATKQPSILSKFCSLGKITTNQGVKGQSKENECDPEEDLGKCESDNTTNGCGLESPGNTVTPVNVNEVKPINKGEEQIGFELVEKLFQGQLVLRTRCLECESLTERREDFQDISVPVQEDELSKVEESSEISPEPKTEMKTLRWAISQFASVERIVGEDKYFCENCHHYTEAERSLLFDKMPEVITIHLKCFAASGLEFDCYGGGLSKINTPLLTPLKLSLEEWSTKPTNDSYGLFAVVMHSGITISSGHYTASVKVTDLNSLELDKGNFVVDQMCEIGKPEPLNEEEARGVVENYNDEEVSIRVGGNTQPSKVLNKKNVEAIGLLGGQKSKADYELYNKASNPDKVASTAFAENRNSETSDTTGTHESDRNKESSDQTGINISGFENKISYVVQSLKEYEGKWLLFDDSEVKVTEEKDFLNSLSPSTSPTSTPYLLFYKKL
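Step one: compound is pinned into 1nM USP1/UAF1 in HEPES pH 7.8 buffer with TCEP. Step two: 15 min room-temperature incubation. Step three: Ub-Rho (150nM final) starts cleavage, tracked by fluorescence over six one-minute reads.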
EPAC2 antagonist: antagonists of human EPAC2; Q8WZA2; EPAC2 GEF exchange of Rap1B-BODIPY-GDP, fluorescence; Potency, µM (highest dose often 114 µM), inactives show top-dose activity, negative = inhibition, most hits filed as inhibitors; hit rate 0.18% among 360,000; AID 720708; note: potency is the fitted concentration of half-maximal effect; % is set by controls: 0 for no effect and ±100 for the full control effect; nearly all actives have a fitted effect of over 45% in size
Active calls of the source: *; i = inactive; ? = inconclusive; nt = no result given; [ ] = dose if it differs, or a comment. Hits are enriched below; roughly 0.56% of the tested compounds scored in any of these assays. Unless noted, calls come from the whole dose curve; as a rule, active = well fitted curve in the direction sought with a large enough effect; inconclusive = small, poorly fitted or top-dose-only effect, or another doubt; inactive = no such curve, though single readings can be large; an effect the other way counts as inactive or inconclusive.

SMILES	LDHA inh	EPAC2 agonist	EPAC1 agonist	EPAC1 antag	USP1-UAF1 inh	EPAC2 antagonist
Cc1ccccc1C(=O)NCCN1CCC(n2c(=O)[nH]c3ccccc32)CC1	4	2%	1%	28%	nt	4%
Cc1cc(NC(=O)CN2CCCCC2)no1	-32*	10%	2%	4%	?	3%
CC(NC(=O)/C(C#N)=C\c1ccc(C(C)(C)C)cc1)c1ccccc1 (stereo unspecified)	2	nt	nt	nt	nt	nt
COC(=O)CN1C(=O)S/C(=C/c2ccc(N3CCCCC3)o2)C1=O	51	13%	9%	12%	28µM*	144%
Cc1ccccc1NC(=O)C1CCN(C(=O)c2cnn(-c3ccccc3)c2-n2cccc2)CC1	-8	nt	nt	nt	-8%	nt
Cc1cc(C(=O)c2ccccc2)cc(C)c1O	-1	-1%	-2%	-1%	-17%	13%
Cc1nc2ccc(C(=O)NCC3CCC3)cc2nc1C	13	nt	nt	nt	nt	nt
CC1(C)CC(=O)C2=C(C1)c1c(ccc3ccccc13)NC2c1cc([N+](=O)[O-])cc([N+](=O)[O-])c1O (stereo unspecified)	-4	-16%	-11%	32µM*	?	79µM*
CCC(=O)N1CCc2cc(S(=O)(=O)NC(CC(C)C)C(=O)NCc3cccc(OC)c3)ccc21 (stereo unspecified)	-31*	nt	nt	nt	0%	nt
Oc1ccc(/C=N/Nc2nccnc2Cl)cc1	-1	18%	1%	0%	-7%	-3%
COc1ccc(N2CCN(C(=O)c3cc(-c4cc(OC)ccc4OC)nc4ccccc34)CC2)cc1	8	7%	-4%	1%	?	4%
O=C(Nc1ccc(N2CCOCC2)c2nonc12)C1CCCC1	19	-5%	-5%	-11%	?	3%
NC(=O)COc1ccc(/C=C2\C(=O)ON=C2c2ccccc2)cc1	-57*	3%	15%	4%	-6%	3%
CC(=O)C(Cc1cccc(F)c1)(Cc1cccc(F)c1)C(C)=O	2	14%	-1%	-24%	-20%	-27%
O=C(CSc1nnc(CN2CCOCC2)n1-c1ccccc1)N1CCc2ccccc21	-2	1%	0%	6%	-19%	4%
Cc1ccc(NC(=O)c2ccc(-n3cccn3)c([N+](=O)[O-])c2)cc1	-8	18%	8%	0%	-4%	-15%[57.1 µM]
O=C(N/N=C/c1ccc([N+](=O)[O-])o1)c1cc2ccccc2o1	-70*	6%	-2%	-25%	-23%	-2%
CCc1ccc(N=C2NC(=O)/C(=C/c3cc(Br)c(OCC(=O)O)c(OC)c3)S2)cc1	-1	-5%	?	?	-18%	-6%
O=C(Nc1cccc(C(F)(F)F)c1)c1ccc2nc(-c3ccco3)c(-c3ccco3)nc2c1	11	-28%	-30%	35µM*	28µM*	?
CCOc1ccc(CNC(=O)c2ncoc2-c2ccc(C)s2)cc1	-1	nt	nt	nt	nt	nt
c1ccc(NN(Cc2ccccn2)c2ccccc2)cc1	-7	18%	-1%	-14%	-8%	14µM*
CSc1c[n+]2c(n1C)CCC2	-34*	-15%	-9%	12%	-3%	-8%
CCn1c(CNC(=O)c2ccc(OC)cc2)nnc1SCC(=O)c1ccc(Br)cc1	-8	nt	nt	nt	nt	nt
O=C(COc1ccc(Cl)cc1)NCCc1nnc2ccccn12	-6	nt	nt	nt	nt	nt
COC(=O)c1cn(C(=O)OC)c2ccccc12	-5	4%	-1%	-11%	2%	7%
SMILES	LDHA inh	EPAC2 agonist	EPAC1 agonist	EPAC1 antag	USP1-UAF1 inh	EPAC2 antagonist
O=C(c1ccccc1)C(Sc1ccccn1)c1ccccc1 (stereo unspecified)	10	nt	nt	nt	nt	nt
CC(Oc1ccc2c(-c3ccccc3)cc(=O)oc2c1)C(=O)O (stereo unspecified)	-4	16%	8%	12%	-2%	-1%
CC(=O)c1cc(C#N)c(N(C)Cc2ccccc2)nc1C	-6	14%	13%	-28%	-11%	50µM*
COc1cc(/C=C(\C#N)C(=O)c2c[nH]c3ccccc23)cc(OC)c1O	27	18%	-1%	-21%	28µM*	-5%
N#Cc1ccc2[nH]cc(CCO)c2c1	-3	7%	14%	-4%	-15%	-1%
CCOC(=O)c1c(-c2ccccc2)csc1NC(=O)C(C)NCc1ccco1 (stereo unspecified)	-19	1%	16%	?	-11%	45µM*
O=C(Cn1ccc(=O)[nH]c1=O)c1ccc([N+](=O)[O-])o1	11	?	100µM*	7%	-27%	14%
CCOC(=O)c1sc2nc3c(SCC(=O)O)cc(C(=O)c4cc(F)ccc4O)cn3c(=O)c2c1C	-11	13%	89µM*	8.9µM*	1%	?
Cc1ccc(-c2cn3nc(-c4ccccc4)c(-c4ccccc4)nc3n2)cc1	-2	100µM*	16%	7%	?	213%
CCOc1ccccc1CNc1ccc(O)cc1	6	3%	2%	4.5µM*	16µM*	-16%
Cc1cc(C=C2C(=O)c3ccccc3C2=O)c(C)n1-c1ccc(Cl)cc1	2	-176%	-8%	0%	-9%	79µM*
COc1ccccc1C(=O)Oc1ccc2c(c1)O/C(=C\c1ccncc1)C2=O	-9	7%	100µM*	24%	?	6%
C=CCNCCOCCOc1ccccc1-c1ccccc1	-30*	12%	7%	1%	6%	22%
COc1ccc(S(=O)(=O)N2CCCCC2)cc1NC(=O)c1c(F)cccc1Cl	3	2%	2%	56µM*	0%	-14%
COc1ccc(CC(=O)Nc2ccc(C(=O)Nc3ccccc3C(=O)O)cc2)cc1OC	-37*	30%	2%	-10%	-12%	4%
COc1cc(NC(=O)c2csc(N)n2)cc(C(=O)Nc2cccc(C(F)(F)F)c2)c1	-6	-1%	0%	-2%	-22%	-6%
O=C(Nc1ccc(O)cc1)c1cc(-c2ccco2)nc2ccccc12	3	nt	nt	nt	nt	nt
CN(CCc1ccccn1)C(=O)Nc1ccc(F)cc1	-2	6.3µM*	1%	4%	-7%	5%
COc1ccc(OC)c(/C=C/c2nc3ccccc3[nH]c2=O)c1	1	?	89µM*	68%	180%	58%
O=C(O)CCc1ccc(S(=O)(=O)Nc2cccc(C(=O)O)c2)cc1	4	nt	nt	nt	nt	nt
O=C1c2ccccc2C(=O)N1c1nc(-c2ccc(Cl)cc2)cs1	-18	nt	nt	nt	nt	nt
COc1cccc(CN2CCC(C(=O)N3CCN(Cc4ccc5c(c4)OCO5)CC3)CC2)c1	-33*	13%	0%	-6%	-5%	4%
